Screening results deposited in PubChem BioAssay by National Center for Advancing Translational Sciences (NCATS).
TRHR enhancer: qHTS for Small Molecule Agonists and Allosteric Enhancers of Human TRH Receptor: Primary Screen for Enhancers | Thyrotropin-releasing hormone receptor (Homo sapiens), P34981 | TRHR cells, fluo-8 calcium fluorescence, EC20 TRH enhancement | enhancement, % at 2 µM | 360,000 compounds, 0.66% hits | AID 493056, 2011; in the data active means enhancement above about 30%; further: 0% is about no effect
Target sequence (P34981 whole entry, looked up): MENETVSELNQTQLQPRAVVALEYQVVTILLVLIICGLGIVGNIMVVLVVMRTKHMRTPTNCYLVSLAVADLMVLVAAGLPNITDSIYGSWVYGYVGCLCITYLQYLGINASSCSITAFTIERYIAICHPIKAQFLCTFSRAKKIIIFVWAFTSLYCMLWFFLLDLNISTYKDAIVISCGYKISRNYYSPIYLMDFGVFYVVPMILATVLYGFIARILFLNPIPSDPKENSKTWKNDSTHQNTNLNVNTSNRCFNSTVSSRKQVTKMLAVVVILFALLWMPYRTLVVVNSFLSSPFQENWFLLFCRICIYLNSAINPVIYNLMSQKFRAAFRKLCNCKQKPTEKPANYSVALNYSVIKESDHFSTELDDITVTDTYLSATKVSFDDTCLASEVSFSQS
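Enhancer read-out: after compound pinning and an initial kinetic agonist-mode read, an EC20 of TRH (10 nM final) was injected and fluo-8 calcium signal (Ex 480/Em 530) followed at 1 s/cycle for 100 cycles in TRHR-expressing cells.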
D1 ag: Allosteric Agonists of the Human D1 Dopamine Receptor: qHTS | D(1A) dopamine receptor (Homo sapiens), P21728 | HEK293 T-REx D1 cells, calcium flux, agonist mode | activation, % at 2 µM | 360,000 compounds, 1% hits; further: 0% is about no effect
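Agonism was scored from calcium flux recorded over 180 s (1 read/s) after pintool compound addition, following a 10-cycle baseline. Cells were inducible force-coupled HEK293 TREx D1, plated overnight at 30 C and loaded with no-wash calcium dye.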
D1 antag: Antagonist of Human D 1 Dopamine Receptor: qHTS | AID 504652, 2011 | HEK293 TREx D1 cells, calcium flux, dopamine EC80; stronger effect = lower value | D(1A) dopamine receptor (Homo sapiens), P21728 | activity change, negative = inhibition, % at 10 µM | 360,000 compounds, 3.2% hits; in the data active means activity change below about -30%; further: on the % scale 0 is the no-effect control and ±100 the full control effect
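Cells carrying a force-coupled, tetracycline-inducible human D1 receptor report calcium flux. Each well gets a 10 s baseline, compound with 180 s monitoring, then an EC80 dopamine stimulus with a second 180 s kinetic read.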
D1 PAM: Potentiators of Human D1 Dopamine Receptor: qHTS; D(1A) dopamine receptor (Homo sapiens), P21728; HEK293 TREx D1 cells, calcium flux, dopamine EC20 potentiation; potentiation, % at 10 µM; 360,000 compounds, 0.036% hits; in the data active means potentiation above about 30%; further: 0% is about no effect
TRHR ag: qHTS for Small Molecule Agonists and Allosteric Enhancers of Human TRH Receptor: Primary Screen for Agonists. Thyrotropin-releasing hormone receptor (Homo sapiens), P34981. TRHR cells, calcium flux fluo-8, FDSS agonist mode. activation, % at 2 µM. 360,000 compounds, 0.18% hits. AID 493084, 2011; further: 0% is about no effect
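Fluo-8-loaded TRHR cells; 10 s baseline, compound added, kinetic Ca2+ fluorescence read 1/s, agonist mode.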
An asterisk follows results filed as active; . = no result given; ! = repeats disagree. Hits are enriched below; roughly 4.6% of the tested compounds scored in any of these assays. Unless noted, no stated cut-off is given here; in the data, active means activation above about 30%; inactive means the rest.

SMILES	TRHR enhancer	D1 ag	D1 antag	D1 PAM	TRHR ag
CC(C)OCCCn1c(SCc2ccccc2C#N)nc2c(sc3ccccc32)c1=O	-0.6	-0.7	20.3	-1.1	0.5
CCCc1cc(Nc2ccccc2C)n2ncnc2n1	35.4*	1.5	-5.9	-8.9	0.4
Cn1c(SCC(=O)N2c3ccccc3Sc3ccccc32)nc2ccccc21	-8.7	6.2	-8.7	0.9	0.4
N#Cc1cc(C(=O)c2ccccc2O)cn(-c2nccs2)c1=O	30.3*	553.4*	44.3	18.4	292.2*
COC(=O)c1ccccc1NC(=O)CN1CCC(C(=O)c2ccc3c(c2)OCCO3)CC1	10.2	7.5	-31.5*	2.4	-0.1
COCCCNC(=O)Cn1c(=O)n(-c2cccc(C)c2)c(=O)c2c3c(sc21)CN(C(C)=O)CC3	7.6	0.2	6.9	3.0	0.6
Cc1ccc(S(=O)(=O)N2CCN(c3nc(CN4CCCC4)nc4sc(C)c(C)c34)CC2)cc1	1.2	0.4	-35.2*	5.3	0.1
COc1ccc(-c2onc(C)c2C)cc1S(=O)(=O)NCC1CCN(Cc2cc(C)ccc2C)CC1	2.6	12.0	-15.5	-4.6	0.1
CCn1c2ccccc2c2n[nH]c(=S)nc21	-5.5	1.2	0.8	-2.6	0.0
Cc1cc(/C=C2/NC(=O)N(Cc3ccccc3F)C2=O)c(C)n1-c1ccccn1	2.5	2.1	-42.7*	-3.5	-0.2
O=C(N/N=C/c1ccco1)Nc1ccccc1	7.4	4.5	15.8	2.6	0.3
Cc1nc2ccc(S(=O)(=O)Nc3ccc(-c4nc5cccnc5s4)cc3)cc2s1	3.6	-3.6	-54.5*	-4.8	-0.5
COc1ccc(OCC2c3cc(OC)c(OC)cc3CCN2C(=O)c2ccc(F)cc2)cc1 (stereo not given)	0.8	5.1	12.2	2.6	0.1
CC(C)Cn1cnc2c(c(-c3ccccc3)c(-c3ccccc3)n2Cc2ccco2)c1=N	-9.3	34.0*	20.2	-2.2	1.0
COc1cccc(NC(=O)c2cc(CN3CCOCC3)on2)c1	-1.8	3.7	7.0	-4.6	0.3
CCCCN(CC)C(=O)c1ccc2c(c1)NC(=O)c1ccccc1S2	-11.7	3.1	-44.6*	0.2	-0.5
COc1ccc(CN2CC(=O)N(c3ccc(C)c(C)c3)C2=S)cc1OC	2.1	5.7	-36.0*	-10.6	1.2
COc1ccc(N(CC(=O)N/N=C/c2ccc(F)cc2)S(=O)(=O)c2ccccc2)cc1	10.6	3.5	-7.7	-5.8	-0.1
COc1ccccc1CNC(=O)CC(C)C	3.4	3.8	-32.3*	-7.2	0.8
COc1ccc(C)cc1NC1(c2ccccc2)C(=O)c2ccccc2C1=O	8.0	0.7	-28.0	-2.8	-1.4
COc1ccc(C(=O)OC(C(=O)c2ccccc2)c2ccccc2)cc1 (stereo not given)	4.1	13.4	-30.0*	-7.6	0.9
CCc1ccc(C(c2ccccc2)c2c[nH]c3ccc(C)cc23)s1 (stereo not given)	0.7	0.7	-5.9	-0.1	-0.8
CC(C)Cc1nnc(NC(=O)CCC(=O)N2CCN(c3ccc([N+](=O)[O-])cc3)CC2)s1	-1.1	-0.3	0.5	-6.1	-0.4
O=C(CC1CCCCC1)Nc1nc2ccccc2s1	36.1*	5.8	-8.8	2.5	1.3
COc1cccc(Cn2cccc(NC(=O)NC3CCCCC3)c2=O)c1	18.5	1.3	-31.1*	-7.8	-1.2
SMILES	TRHR enhancer	D1 ag	D1 antag	D1 PAM	TRHR ag
CC1(C)C2CCC1(CS(=O)(=O)NC1CCCC1)C(=O)C2 (stereo not given)	-3.0	4.0	12.0	-1.0	0.1
Cn1c(=O)c2c(nc(SCc3cccnc3)n2Cc2ccccc2)n(C)c1=O	9.6	-0.4	-40.7*	-6.8	-0.8
COc1ccc(OC)c(CNC(=O)C2CCCN(c3ncnc4c3nc3n4CCCCC3)C2)c1 (stereo not given)	-11.0	1.4	-33.1*	-1.3	-0.7
Cc1cc(C)c(NC(=O)Cn2nnc(C(=O)Nc3ccc(F)cc3F)c2N)c(C)c1	6.6	2.5	-68.5*!	0.4	2.7
CCC(=O)Nc1cccc(NC(=S)NC(=O)c2ccc(C)cc2)c1	2.0	2.5	-2.3	-4.4	-0.1
CCCn1nc2cc(C(=O)NCC34CC5CC(CC(C5)C3)C4)ccc2c1OCC	5.1	5.9	2.7	0.1	-0.9
O=C1CCC(C(=O)N2CCCC(C(=O)c3ccc4c5c(cccc35)CC4)C2)=NN1 (stereo not given)	-2.4	2.4	-32.8*	-3.5	1.2
O=C(COc1ccccc1F)Nc1ccc2nc(SCC(=O)N3CCCC3)sc2c1	-1.8	0.3	-3.0	-1.8	0.0
Cc1cccc(N2CCn3c2nc2c3c(=O)n(CCc3ccccc3)c(=O)n2C)c1	-3.7	2.2	-2.1	-3.8	-0.5
CCCCN(CC)Cc1ccc(CNC(=S)Nc2cccc(F)c2)o1	-9.5	34.0*	-0.5	-9.1	-2.2
CCCOc1cccc(C2c3c(oc4ccc(F)cc4c3=O)C(=O)N2CCc2ccc(OC)cc2)c1 (stereo not given)	8.2	4.8	9.2	-3.4	-0.6
CC(C)(C)C(=O)NC(=S)NNC(=O)c1ccc(Cl)cc1Cl	-6.8	397.1*	110.6	8.1	102.1*
Nc1nc(COc2ccc(Cl)cc2)cs1	38.2*	1.1	-5.1	3.4	-0.4
CC1=C(C(=O)Nc2ccc(C)cc2C)C(CC(C)C)n2nc(SCc3ccccc3C)nc2N1 (stereo not given)	-1.8	-1.4	-35.5*	-1.9	0.9
COc1ccc(Cl)cc1NC(=O)Cn1cnc2c1c(=O)n(C)c(=O)n2C	-6.5	5.2	-18.8	0.1	0.3
O=C(C1CCCN(S(=O)(=O)c2cccc3nsnc23)C1)N1CCN(c2ccccc2Cl)CC1 (stereo not given)	-7.4	5.6	-18.5	-0.7	2.0
O=C(Nc1nnc2n1CCS2)c1ccc(F)cc1F	-1.0	0.3	7.9	3.4	0.4
Cc1ccc(-n2nc(CO)c(C(=O)NCCC(C)C)n2)cc1C	-0.1	2.4	-47.3*	2.5	-1.3
COCC(C)n1c(C)cc(C(=O)COC(=O)c2n[nH]c3ccccc23)c1C (stereo not given)	1.5	3.6	-48.5*	-4.9	1.4
CCOCCCNC(=O)C1CCN(Cc2cccc(OCc3ccccc3)c2)CC1	-7.0	-2.0	-30.6*	-3.1	0.3
CN(C)c1ccc(/C=N/N(CCO)C2=NS(=O)(=O)c3ccccc32)cc1	7.0	40.4*	6.6	1.6	3.6
Cc1ccc(S(=O)(=O)Nc2cnc3ccccc3c2)cc1	7.4	8.8	-2.7	2.8	1.5
Cc1ccc(/C(N)=N/OC(=O)Cc2cccs2)cc1	6.3	0.3	10.4	6.7	0.3
